Giardia FBPA inh: blocks Giardia fructose-bisphosphate aldolase activity | 290,000 compounds, 0.71% hits | Potency, µM (highest dose often 59.6 µM), for the others: at the highest dose activity, negative = inhibition, actives largely listed as inhibitors | purified Giardia FBPA | AID 2451 | A8B2U2; note: potency is the fitted concentration of half-maximal effect; % is set by controls: 0 for no effect and ±100 for the full control effect; nearly all actives have a fitted effect of over 55% in size
Target sequence (A8B2U2 whole entry, looked up): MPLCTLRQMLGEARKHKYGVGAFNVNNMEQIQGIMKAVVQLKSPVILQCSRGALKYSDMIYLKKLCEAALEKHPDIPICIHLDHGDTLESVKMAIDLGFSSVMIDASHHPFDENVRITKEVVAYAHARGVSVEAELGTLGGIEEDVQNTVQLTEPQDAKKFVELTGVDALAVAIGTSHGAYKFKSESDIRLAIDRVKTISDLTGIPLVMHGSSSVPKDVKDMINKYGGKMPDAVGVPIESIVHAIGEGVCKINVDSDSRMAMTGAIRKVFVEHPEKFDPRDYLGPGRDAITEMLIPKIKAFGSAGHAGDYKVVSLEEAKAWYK
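40 nM FBPA preincubated 10 min at RT with compound (up to 57.5 uM final), then substrate plus GAPDH/TPI/NAD/arsenate coupling and diaphorase/resazurin added. Fluorescence read after 20 min at RT, 525/598 nm.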
Cycloheximide cs: counter-screen for Shiga toxin inhibitors: cycloheximide protein synthesis inhibition; cell reporter, cycloheximide protein synthesis inhibition counterscreen; AID 2314; max response, %; 300,000 compounds, 12% hits; in the data active = max response mostly above about 13%, no sharp cut-off; inactive = mostly below about 14%; note: read at 38.3 µM for the half of the compounds with a filed dose; 0% is about no effect
Shiga inhibitor: Shiga toxin inhibition; Vero cells, Shiga toxin protein synthesis inhibition reporter; inhibition, % at 38.7 µM; 290,000 compounds, 9.2% hits; AID 2315; in the data active = inhibition mostly above about 28%, no sharp cut-off; inactive = mostly below about 43%; note: 0% is about no effect
Tb PYK inh: blocks Trypanosoma brucei pyruvate kinase; Q57TT1; TbPYK enzyme, Kinase-Glo Plus ATP luminescence, 45 min; Potency, µM (doses to about 76.8 µM), without a hit: at the top dose activity, negative = inhibition, most hits filed as inhibitors; 410,000 compounds, 0.12% hits; note: potency is the fitted concentration of half-maximal effect; % is set by controls: 0 for no effect and ±100 for the full control effect; nearly all actives have a fitted effect of over 50% in size
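Glycolytic pyruvate kinase of T. brucei was incubated with substrate, test compound and 130 uM ADP for 45 minutes at room temperature. Luminescent Kinase-Glo Plus signal was measured after 10 minutes.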
RE007 growth inh: less growth of the S. pombe RE007 Vpr strain; S. pombe RE007 Vpr strain, BacTiter-Glo ATP luminescence, 24 h; Potency, µM (series often up to 92.2 µM), without a hit: at the top dose activity change, negative = less growth, hits mostly inhibitors; 360,000 compounds, 0.21% hits; AID 651644; active = well fitted falling curve with a large enough effect; inconclusive = small, poorly fitted or top-dose-only effect; inactive = no such curve, though single readings can be large or run the other way; note: potency is the fitted concentration of half-maximal effect; % is set by controls: 0 for no effect and ±100 for the full control effect; nearly all actives have a fitted effect of over 50% in size
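Fission yeast RE007 carrying one integrated HIV-1 vpr copy, seeded at OD 0.01 in PMG+AL medium with 23 nL pinned compound. Grown 24 h at 30 degrees; viability read by BacTiter-Glo luminescence after 5 min.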
LmPK inh: LmPK (Leishmania mexicana) enzyme inhibition. Q27686. purified LmPK, Kinase-Glo ATP luminescence, 1 h. 290,000 compounds, 0.37% hits. Potency, µM (series often up to 57.5 µM), for the others: top-dose activity change, negative = inhibition, most hits filed as inhibitors; note: potency is the fitted concentration of half-maximal effect; % is set by controls: 0 for no effect and ±100 for the full control effect
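Kinase-Glo luminescence read after 1 h RT reaction of 0.1 nM LmPK with 0.5 mM PEP and 0.1 mM ADP. Activity scaled between uninhibited and enzyme-free controls.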
* = called active by the depositor; [ ] = another dose, or the depositor's remark. This is one part of a sample in which hits are shown more often than they occur. Unless noted, calls come from the whole dose curve; as a rule, active = well fitted curve in the direction sought with a large enough effect; inconclusive = small, poorly fitted or top-dose-only effect, or another doubt; inactive = no such curve, though single readings can be large; an effect the other way counts as inactive or inconclusive.

`COc1ccc(-c2nc(CNS(=O)(=O)c3cccc(F)c3)cs2)cc1` gave Tb PYK inh -5%.
Screening Cc1cccc(NC(=O)c2cccc(N3CCCS3(=O)=O)c2)c1 returned Tb PYK inh -1%.
For CS(=O)(=O)NNC(=O)c1cc2cc3ccccc3nc2s1 the results were Giardia FBPA inh -4%, Cycloheximide cs 22, Shiga inhibitor 53*, Tb PYK inh -16%, RE007 growth inh -7% and LmPK inh -1%.
CCCc1ccc(OCc2ccc(C(=O)N3CCSCC3)o2)cc1 was read as Giardia FBPA inh 3%, Cycloheximide cs 86*, Shiga inhibitor 156*, Tb PYK inh 1%, RE007 growth inh -14% and LmPK inh 1%.
For O=C1CCCN1c1ccc(CNS(=O)(=O)c2ccc(F)cc2)cc1 the results were Giardia FBPA inh 0%, Cycloheximide cs 14*, Shiga inhibitor 24, Tb PYK inh -4%, RE007 growth inh 11% and LmPK inh 1%.
For C[C@]12C[C@H](O)CC(CO)(CO)C1[C@H](O)C[C@@]13CC4[C@@H](CC12)[C@@]4(C)C3 (stereo partly specified) the results were Giardia FBPA inh 3%.
N#C/C(=C\c1ccco1)C(=O)NCc1ccccc1 was read as Giardia FBPA inh 5%, Cycloheximide cs 35*, Shiga inhibitor 41*, Tb PYK inh 1%, RE007 growth inh 0% and LmPK inh -1%.
Screening CCCN(CC(=O)Nc1cc(Cl)ccc1Cl)C(=O)/C=C/c1ccco1 returned Giardia FBPA inh -17%, Cycloheximide cs 55*, Shiga inhibitor 126*, Tb PYK inh -2%, RE007 growth inh -12% and LmPK inh 4%.
For O=C(Nc1ccccc1F)c1ccc(CN2CCc3ccccc3C2)cc1 the results were Giardia FBPA inh -9%, Cycloheximide cs 20*, Shiga inhibitor 27, Tb PYK inh -4%, RE007 growth inh 4% and LmPK inh 0%.
`CC1(C)Cc2ccccc2-c2n[nH]c(=S)n21` gave Giardia FBPA inh 0%, Cycloheximide cs -4, Shiga inhibitor 15, Tb PYK inh 2.8µM*, RE007 growth inh 7% and LmPK inh 7.1µM*.
Cn1c(=O)oc2cc(S(=O)(=O)N3CCCC(C(=O)NCc4ccc(F)cc4)C3)ccc21 (stereo unspecified) was read as Tb PYK inh 5%.
For CC(C)c1cc(-c2nc(-c3ccccc3)no2)n[nH]1 the results were Tb PYK inh -3%.
`CCCOc1ccc(N2C(=O)CC(N3CCC(c4nncn4CC)CC3)C2=O)cc1` (stereo unspecified) gave Giardia FBPA inh 14%, Cycloheximide cs -3, Shiga inhibitor 34, Tb PYK inh 5%, RE007 growth inh 13µM* and LmPK inh 2%.
Screening Cc1cc(N/N=C/c2ccccc2)nc(N2CCOCC2)n1 returned Giardia FBPA inh -3%, Cycloheximide cs 19*, Shiga inhibitor 55, Tb PYK inh -4%, RE007 growth inh 0% and LmPK inh 2%.
CCOc1ccc2nc(NC(=O)c3nc(SCc4ccc(C)cc4)ncc3Cl)sc2c1 was read as Tb PYK inh -2%.
For C/C(=N\Nc1nc2ccccc2[nH]1)c1ccc(Cl)s1 the results were Giardia FBPA inh -6%, Cycloheximide cs 23*, Shiga inhibitor 54*, Tb PYK inh -10%, RE007 growth inh inconclusive and LmPK inh -1%.
Screening CNC(=S)N/N=C/c1c2ccccc2c(Cl)c2ccccc12 returned Giardia FBPA inh -9%, Cycloheximide cs 27*, Shiga inhibitor 87*, Tb PYK inh -15%, RE007 growth inh 1% and LmPK inh -5%.
COc1ccc(CNC(=O)Cn2nnc3ccccc3c2=O)cc1 was read as Giardia FBPA inh 4%, Cycloheximide cs 22*, Shiga inhibitor 60*, Tb PYK inh 0%, RE007 growth inh 0% and LmPK inh 0%.
`Cc1ccc(C(=O)Nc2nnc(SCc3cc(=O)n4ccc(C)cc4n3)s2)cc1` gave Tb PYK inh 2%.
Screening Cc1nc2ccc(NC(=O)c3cccnc3)cc2s1 returned Giardia FBPA inh -8%, Cycloheximide cs 8, Shiga inhibitor 55, Tb PYK inh -1%, RE007 growth inh -24% and LmPK inh 8%.
Screening Clc1ccc(SCCOCCN2CCCCC2)cc1 returned Giardia FBPA inh -21%, Cycloheximide cs 5, Shiga inhibitor -9, Tb PYK inh 6%, RE007 growth inh 1% and LmPK inh 2%.
For COC(=O)c1ccc(C(NC(=O)OCc2ccccc2)/C(C)=C/[C@@H](C)C(=O)N[C@@H](CO)Cc2ccccc2)cc1 (stereo partly specified) the results were Giardia FBPA inh 2%.
`COc1cc(C2Oc3nc(SC)nnc3-c3ccccc3N2C(C)=O)cc(Cl)c1OC` (stereo unspecified) gave Tb PYK inh 1%.
CCOC(=O)Cc1csc(NC(=O)c2ccco2)n1 was read as Giardia FBPA inh -10%, Cycloheximide cs 50*, Shiga inhibitor 50*, Tb PYK inh -5%, RE007 growth inh -12% and LmPK inh -7%.
Screening NNC(=O)c1cccc(O)c1 returned Giardia FBPA inh 2%, Cycloheximide cs 67*, Shiga inhibitor 58*, Tb PYK inh -8%, RE007 growth inh 6% and LmPK inh -5%.
`Cc1cccc(NC(=O)CSc2nc(-c3cccs3)cc(C(F)(F)F)c2C#N)c1` gave Tb PYK inh 0%.
Screening CC(=O)c1ccc(Nc2ccc3cc(S(=O)(=O)N4CCCC4)ccc3n2)cc1 returned Tb PYK inh -1%.
`Cc1c(C)c2ccc(OCC(=O)N3CCOCC3)c(C)c2oc1=O` gave Giardia FBPA inh 1%, Cycloheximide cs 20*, Shiga inhibitor 25, Tb PYK inh -10%, RE007 growth inh 2% and LmPK inh 1%.
Screening CCOC(=O)C1(CCc2ccccc2)CCN(C2Cc3ccccc3C2)CC1 returned Giardia FBPA inh -9%, Cycloheximide cs 27*, Shiga inhibitor 76*, Tb PYK inh -7%, RE007 growth inh -7% and LmPK inh 0%.
CCNC(=S)NNC(=O)c1cc(-c2cccnc2)nc2ccccc12 was read as Giardia FBPA inh 9%, Cycloheximide cs 12, Shiga inhibitor 4, Tb PYK inh 2%, RE007 growth inh inconclusive and LmPK inh -13%.
